# mHTT-CaM PPI inh = mutant huntingtin-calmodulin interaction inhibitors – biochemical, AlphaScreen, primary screen; P42858; AlphaScreen His-mHTT/GST-CaM binding, luminescence; inhibition, % at 15 µM; 3.6% of 190,000 active
# Pf apPOL block = Pf-apPOL inhibitors, biochemical, fluorescence | Plasmodium falciparum apicoplast DNA polymerase (apPOL) | Recombinant Pf-apPOL, molecular beacon fluorescence, 1.5 h | inhibition, % at 10 µM | 0.25% of 210,000 active | AID 1794808, 2022
# Hits are given with their value; . = inactive; / = not tested or not shown. Many of the other results were omitted from the sample, so hits are more common in it than they were. Rule as the data show it: active = inhibition above about 50%; inactive = the rest.
SMILES,mHTT-CaM PPI inh,Pf apPOL block
COc1cc(C(=O)Nc2nc3ccccc3n2C)cc(OC)c1OC,57.1,.
Cc1ccc(-c2[nH]c3ccccc3c2SCCNC(=O)C23CC4CC(CC(C4)C2)C3)cc1,.,.
CCC(=O)N1CCc2sc(C(=O)N3CCN(c4cc(C)ccc4C)CC3)cc2C1,66,.
CCOc1ccc(-c2nc(C(=O)N(C)CC)cs2)cc1,.,.
CCOC(=O)c1c(NC(=O)CSc2nnc(C)s2)sc2c1CCC2,.,/
Cc1ccc(N2C(=O)CCC2=O)cc1,/,.
Cc1ccc(C2CC(c3ccccc3)=NN2C(=O)CN2CCC(C(N)=O)CC2)cc1 (stereo unspecified),80,.
CC1(C)CC(=O)C2=C(C1)N=C1c3ccccc3C(=O)C1C2c1cc([N+](=O)[O-])ccc1O (stereo unspecified),53.0,.
N#Cc1cccc(C(=O)N2CCCn3nc(-c4ccc(Cl)cc4)cc3C2)c1,55.0,.
COc1ccc(N=Cc2cccc(OC)c2O)cc1Cl,.,.
O=C(c1ccc(-c2ccccc2)cc1)N1CCCCC1,.,.
Cc1ccc(C(=O)N2CCN(c3ccc([N+](=O)[O-])c(NCC4CCCO4)c3)CC2)cc1 (stereo unspecified),.,.
CC1CN(S(=O)(=O)Cc2ccccc2)CC1c1nc(-c2ccncc2)no1 (stereo unspecified),.,.
CCC1(CC)OC(c2cccc([N+](=O)[O-])c2)Nc2ccccc21 (stereo unspecified),.,.
C[C@@H](c1ccccc1)N1C[C@@H](COCc2ccccc2)Oc2cc(N3CC[C@H](O)C3)ccc2S1(=O)=O,55.4,.
CCc1c(C)c(C#N)c2nc3ccccc3n2c1NCCOC,.,.
CCN(CC)c1ccc(N=Cc2cccc(OC)c2O)cc1,.,.
O=C(O)c1cccc2c1NC(c1ccccc1[N+](=O)[O-])C1CC=CC21 (stereo unspecified),92.0,.
O=C(N=c1sccn1Cc1ccc(C(=O)N2CCCC2)cc1)c1ccccc1F,.,58
O=C(c1ccco1)N1CCCC(c2ccnc(Nc3ccccc3)n2)C1 (stereo unspecified),.,.
Cn1ncc(N2CCCC(C(=O)NC3CCCC3)C2)cc1=O (stereo unspecified),.,.
O=[N+]([O-])c1ccccc1C1CC(c2ccccc2)=NN1 (stereo unspecified),61,.
CC1CCc2cc(F)ccc2N1C(=O)C12CCC(C)(C(=O)C1=O)C2(C)C (stereo unspecified),.,.
O=C(NC1CC1)c1cccc([N+](=O)[O-])c1,.,.
O=[N+]([O-])c1ccccc1C1Nc2ccc(Br)cc2C2C=CCC21 (stereo unspecified),57,.
SMILES,mHTT-CaM PPI inh,Pf apPOL block
CCOC(=O)c1cc(C)nn1C1CCN(C(=O)c2ccc(F)cc2F)CC1,.,.
C=CCc1ccccc1OCC(O)CN1CCN(c2ccccc2OC)CC1 (stereo unspecified),.,.
O=S(=O)(O)c1ccc(-c2nnc(-c3ccccn3)nc2-c2ccc(S(=O)(=O)O)o2)o1,99.9,/
CCn1ccc2oc(C)c(C(=O)N3CCN(c4cc(C)ccc4C)CC3)c2c1=O,85,.
Cc1nc(C)c(C(=O)C2=C(O)C(=O)N(CCCN(C)C)C2c2ccccc2F)s1 (stereo unspecified),.,.
Cc1cccc(NC(=O)Cc2nn(C)c(=O)c3ccccc23)c1,.,.
Cc1ccc(C(=O)N2CCC(COc3ccc(C(=O)NC(C)C)cc3)CC2)cc1C,.,.
COC(=O)Nc1ccc(S(=O)(=O)NC(C)=O)cc1,.,.
COc1ccc(CN2C(=O)NC(=O)/C(=C/c3ccc(O)c(OC)c3)C2=O)cc1,.,.
CCOc1cc(/C=C2\C(=O)ON=C2C)cc(Cl)c1OCc1ccc(C)cc1,71,.
O=[N+]([O-])c1c(Cl)cc(O)c2c1C1C=CCC1C(C1CC=CCC1)N2 (stereo unspecified),80.0,.
CC(Nc1cc(N2CCN(C(=O)c3cccs3)CC2)ccc1[N+](=O)[O-])c1ccccc1 (stereo unspecified),.,.
CC(C)C(=O)NC(c1cccs1)c1cc([N+](=O)[O-])c2cccnc2c1O (stereo unspecified),100,.
CC(=O)N1CCc2cn(CC(C)C)c3cccc(c23)C1,.,.
Cc1ccc(/C=C/C(=O)O)cc1S(=O)(=O)N1CCC(C(=O)O)CC1,.,.
CC(=O)/C(=N\Nc1ccccc1)N1CCOCC1,.,.
Cc1ccccc1NC(NC(=O)c1cccs1)C(=O)c1ccccc1 (stereo unspecified),.,.
CCN(CC)CCn1c2ccccc2n2nc(C)nc12,.,.
COc1ccc(-n2nc3c(c2NC(=O)c2ccc(C)c([N+](=O)[O-])c2)CS(=O)(=O)C3)cc1,.,.
COc1cccc(-c2nc(C3CCN(S(=O)(=O)c4cccc(C#N)c4)CC3)no2)c1,.,.
Cn1cc(CC(=O)N2CCC(N3CCCCC3)CC2)c2cccnc21,.,.
COc1ccccc1C1CC(c2ccc(Cl)c(Cl)c2)Nc2nc(N)nn21 (stereo unspecified),99,.
CC(C)CCNC(=O)C1(C)CCC(=O)N1CCCN1CCN(c2cccc(Cl)c2)CC1 (stereo unspecified),.,.
CNC1=C(n2nnc3ccccc32)C(=O)c2ccccc2C1=O,.,.

# Screening data from PubChem BioAssay.
